Measurements published in PubChem BioAssay (NCATS).
Inconclusive results are not listed. Unmarked numbers belong to inactive results. Calls come from the whole dose curve.

Assay: Validation screen for inhibitors of Lassa infection (AID 463096)
Settings: Lassa virus infection, cell-based; series mostly up to 46.1 µM; activity change, negative = inhibition: at the top concentration
% is set by controls: 0 for no effect and ±100 for the full control effect.

Compound	activity change, negative = inhibition
CCN(CC)CCOCCOC(=O)C1(c2ccccc2)CCCC1	-27%
C[C@]12CCC(=O)C=C1CC[C@@H]1[C@@H]2CC[C@@]2(C)[C@H]1CC[C@]2(O)C(=O)CO	5.99%
N[C@@H](Cc1c[nH]c2ccc(O)cc12)C(=O)O	12%
COc1ccccc1N1CCN(CC(O)COc2cccc3ccccc23)CC1 (stereo not given)	-37.9%
CCCn1cnc2c1c(=O)n(CCCCC(C)=O)c(=O)n2C	-12.2%
O=C1N(c2ccccc2)c2ccccc2C1(Cc1ccncc1)Cc1ccncc1	-4.48%
O=C(O)CCc1nc(-c2ccccc2)c(-c2ccccc2)o1	-8.35%
COc1ccc(CCN(C)CCCC(C#N)(c2cc(OC)c(OC)c(OC)c2)C(C)C)cc1OC (stereo not given)	-4.33%
NCCc1cnc[nH]1	4.44%
CN(C)CCC(c1ccccc1)c1ccccn1 (stereo not given)	-7.51%
c1cnc(N2CCN(Cc3ccc4c(c3)OCO4)CC2)nc1	41.6%
CCN(CC)CC(=O)Nc1c(C)cccc1C	2.99%
COc1ccc2c(c1)c(CC(=O)O)c(C)n2C(=O)c1ccc(Cl)cc1	24.6%
CC1=C(CC(=O)O)c2cc(F)ccc2/C1=C\c1ccc(S(C)=O)cc1 (stereo not given)	-14.5%
NS(=O)(=O)c1cc2c(cc1Cl)NC(C1CC3C=CC1C3)NS2(=O)=O (stereo not given)	47.5%
Cn1c(=O)c2c(ncn2C)n(C)c1=O	-6.44%
CNC[C@H](O)c1ccc(O)c(O)c1	-10.8%
C(=C\c1ccccc1)/CN1CCN(C(c2ccccc2)c2ccccc2)CC1	-22.7%

Compound	activity change, negative = inhibition
Clc1ccc(Cn2c(CN3CCCC3)nc3ccccc32)cc1	-22.1%
CC(=O)OCC1=C(C(=O)O)N2C(=O)[C@@H](NC(=O)CSc3ccncc3)[C@H]2SC1	30.4%
CC(C)COCC(CN(Cc1ccccc1)c1ccccc1)N1CCCC1 (stereo not given)	10.2%
CCOC(=O)C(C)(C)Oc1ccc(Cl)cc1	4.17%
CN(C)C(=O)Oc1cccc([N+](C)(C)C)c1	9.45%
Cc1ccc(/C(=C\CN2CCCC2)c2ccccn2)cc1	-46%
NCCc1ccc(O)c(O)c1	-19.6%
COc1cc2c(cc1OC)-c1cc(=Nc3c(C)cc(C)cc3C)n(C)c(=O)n1CC2	-23.6%
CCc1cccc2c3c([nH]c12)C(CC)(CC(=O)O)OCC3 (stereo not given)	20.7%
Cc1ccc(N(CC2=NCCN2)c2cccc(O)c2)cc1	-20.3%
CCCCCN(CCCCC)C(=O)C(CCC(=O)O)NC(=O)c1ccc(Cl)c(Cl)c1 (stereo not given)	-19%
CCNC(=O)N1CCN(CCCC(c2ccc(F)cc2)c2ccc(F)cc2)CC1	-4.65%
Cc1cc(C(C)(C)C)c(O)c(C)c1CC1=NCCN1	-18.3%
CCCOc1ccccc1-c1nc2n[nH]nc2c(=O)[nH]1	24.1%
CN(C)CCN(Cc1cccs1)c1ccccn1	56.6%
CCCN(CCC)C(=O)C(CCC(=O)O)NC(=O)c1ccccc1 (stereo not given)	0.851%
C=CCc1ccccc1OCC(O)CNC(C)C (stereo not given)	14.9%
